In PubChem BioAssay AID1259343 (VanderVen Lab, College of Veterinary Medicine, Cornell …, 2017):
The whole screen tested about 6,200 compounds, of which about 2,900 (47%) were called active. Rule as the data show it: active = inhibition above about 50%; inactive = the rest. So high a share suggests a set chosen from earlier hits. The list shows a part of the results.

Assay: Mycobacterium tuberculosis growth inhibition, primary screen (AID 1259343)
Conditions: inhibition: at 10 µM, active compounds read high; outcome: 10 uM

Compound | inhibition
CC(C)Oc1cccc(C(=O)C2CCCN(C(=O)/C=C/c3cccs3)C2)c1 (stereo unspecified) | -2.95% (inactive)
COc1ccc(-c2cc(C(=O)NC3CC3)c(C)n2-c2cccc(OC)c2)cc1 | -5.91% (inactive)
O=S(=O)(Oc1ccc2oc3ccccc3c2c1)c1ccc2c(c1)OCCO2 | 31.3% (inactive)
Cc1cnn(CCc2nc(-c3cc(Br)cs3)no2)c1 | 36.5% (inactive)
Cc1ccc(C2=NN3C(C2)c2cc(Cl)ccc2OC3c2ccncc2)cc1 (stereo unspecified) | -54.8% (inactive)
C(=Nn1c(-c2ccc3c(c2)OCCO3)csc1=NC1CCCCC1)c1cccnc1 | 9.36% (inactive)
Brc1ccccc1C1N=C(c2ccccc2)NO1 (stereo unspecified) | 67.1% (active)
Brc1ccccc1-c1csc(=Nc2cccnc2)n1C1CC1 | 36.9% (inactive)
Nc1[nH]c(N=Nc2nc3c(s2)CCCC3)c2ccccc12 | -27.1% (inactive)
Nc1ccn2ncc([P+](c3ccccc3)(c3ccccc3)c3ccccc3)c2n1 | 24% (inactive)
CC(O)c1ccc(Oc2ccc(Br)cc2)cc1 (stereo unspecified) | 72.8% (active)
Cc1ccc(NC(=O)N(C)Cc2ccc(O)cc2)cc1F | 59.5% (active)
CCc1c(C)nc(-c2ccc(C(F)(F)F)cc2)nc1N1CCNCC1 | 61.7% (active)
COc1ccc(C(=O)Nc2nc(-c3ccccc3)cs2)cc1 | 22.9% (inactive)
COc1cccc(-c2ccccc2NC(=O)C2CCN(Cc3ccc(OC)c(C)c3)CC2)c1 | 92% (active)
CC(C)c1cccc(-c2nc3c(NCCc4ccncc4)nccc3[nH]2)c1 | 51.9% (active)
CC1Cc2cc(-c3cc(CC(=O)NCc4ccco4)no3)ccc2O1 (stereo unspecified) | 92.3% (active)
COc1ccc(OCc2cc(C(=O)NC(C)c3csc(C)n3)no2)c(Cl)c1 (stereo unspecified) | 36.7% (inactive)
CCCc1cc(=O)[nH]c(-n2nc(C)cc2NC(=O)C(C)(C)CCl)n1 | 102% (active)
Cn1c2c(c3cc(-c4cccc5c4CCNC5)ccc31)CCCC2=O | 10.9% (inactive)
O=C(NCCC1CC2CCC1C2)c1ccc(N2CCOCC2)nc1 (stereo unspecified) | 5.89% (inactive)
O=C(OC(C(=O)Nc1cc(Cl)cc(Cl)c1)c1ccccc1)C1=COCCO1 (stereo unspecified) | 78.7% (active)
CCN1CC(=Cc2cc(C)n(C3CC3)c2C)C(=O)C(=Cc2cc(C)n(C3CC3)c2C)C1 | 30.3% (inactive)
Cc1ccc(CS(=O)(=O)Cc2csc(CCC(C)C)n2)cc1 | 96% (active)
N#Cc1c(Cl)nsc1NCCC1CC2CCC1C2 (stereo unspecified) | 96.1% (active)
Cc1nnsc1C(=O)N1CCCC(C(=O)Nc2cccc(-c3ccc(F)cc3)c2)C1 (stereo unspecified) | 17.2% (inactive)

Compound | inhibition
Cn1c(=O)c2c(S(C)=O)snc2n(C)c1=O (stereo unspecified) | 100% (active)
CCOc1ccc(N=Cc2cccc([N+](=O)[O-])c2)cc1 | 96.3% (active)
Cc1ccc2c(=O)c(-c3cccc(C(F)(F)F)c3)coc2c1 | 57.7% (active)
Cc1n[nH]c(C)c1N=Nc1ccc(Br)cc1 | 104% (active)
Cc1oc(=O)oc1CN1CCN(c2cc3c(cc2F)c(=O)c(C(=O)O)c2n3C(C)S2)CC1 (stereo unspecified) | 96.9% (active)
C1CCC(C(CC2CCCCN2)C2CCCCC2)CC1 (stereo unspecified) | 55.1% (active)
CSc1ncc(CNCCc2cccc(Cl)c2)c(N2CCCC(C)C2)n1 (stereo unspecified) | 18% (inactive)
CC1CCC(N(C(=O)Nc2nccs2)C2CC2)CC1 (stereo unspecified) | 53.1% (active)
O=C(NCC1CCCCO1)c1ccc2oc(CCCc3ccccc3)nc2c1 (stereo unspecified) | 47% (inactive)
CC(O)CN1CCN(C(=O)c2cc(Cl)c(Cl)n2C)CC1 (stereo unspecified) | -16.4% (inactive)
Cc1ccc(C2CC(c3cccc(F)c3)=NN2C(=O)CN2CCC(Cc3ccccc3)CC2)cc1 (stereo unspecified) | 42.1% (inactive)
Cc1cc(C)n2nc(SCC(=O)Nc3ccc(C(C)C)cc3)nc2n1 | 84.4% (active)
CC(C)c1nc(CNc2nccc(CCC(F)(F)F)n2)cs1 | 94.8% (active)
Cc1nn(C(C)(C)C)c(C)c1C(=O)NCC1CCCCCCC1 | 80.2% (active)
CN(C)C(=O)n1nnnc1Cc1ccc(-c2ccccc2)cc1 | 39.2% (inactive)
CCc1ccc(CN(C)C(=O)c2cc(COc3cncc(Cl)c3)on2)cc1 | inactive
c1ccc2c(CCNc3ccc(Nc4ccncc4)cc3)c[nH]c2c1 | 72.8% (active)
CCc1cc(=O)[nH]c(-n2nc(C)cc2NC(=O)c2cc(Cl)ccc2OC)n1 | 102% (active)
NC(=N/N=C\c1ccc(Cl)cc1)N/N=C\c1ccc(Cl)cc1 | 101% (active)
CC1CC(N2CCN(c3nccs3)CC2)C(=O)O1 (stereo unspecified) | 2.21% (inactive)
CN=c1scc(-c2ccccc2F)n1N=Cc1ccccc1 | -1.69% (inactive)
Fc1ccc(CNc2ncnc3c2cnn3-c2ccc(F)cc2)cc1 | -7.37% (inactive)
COc1ccc(NC(=O)N2CCN(CCCOC(c3ccc(Cl)cc3)c3ccc(Cl)cc3)CC2)cc1 | 10.1% (inactive)
Cc1cccc2cc(CNC(C)Cc3ccco3)c(Cl)nc12 (stereo unspecified) | 24.3% (inactive)
O=C(O)c1cccnc1Nc1ccc(Cl)c(Cl)c1 | 63.9% (active)
Cn1c(=S)[nH]c2scc(-c3cccs3)c2c1=O | -21.9% (inactive)

Compound | inhibition
COc1ccc(Oc2ccc(C(=O)NCCN3CCNC3=O)cc2)cc1 | 73.9% (active)
O=C(NNS(=O)(=O)c1ccc2c(c1)OCCO2)c1cc2c(s1)CCCCC2 | 20.9% (inactive)
O=C(OC1CCc2[nH]c3ncccc3c2C1)c1ccccc1 (stereo unspecified) | -5.27% (inactive)
Nc1nc(-c2ccc(F)cc2F)cs1 | 33.6% (inactive)
C=CCNc1nnc(Sc2ncccc2[N+](=O)[O-])s1 | 98.3% (active)
O=C(Sc1cccc2cccnc12)c1ccccc1Cl | 92.5% (active)
Cc1cc(C)cc(N2C(=O)C3N=NN(c4ccc(Br)c(C)c4)C3C2=O)c1 (stereo unspecified) | 89% (active)
COc1cccc(-n2nnc3c(SCc4cccnc4)ncnc32)c1 | 74.8% (active)
COCCN(C)C(=O)c1cc(COc2cc(C)c(Cl)c(C)c2)on1 | inactive
COCCCNc1ncnc2c1c(-c1ccccc1)cn2-c1ccc(OC)cc1 | 91.3% (active)
O=C(Nc1ccc(Oc2cccnc2)cc1)C1CCN(C/C=C/c2ccccc2)CC1 | 28.8% (inactive)
CC(C)Nc1ncccc1C(=O)NCCc1cccc(Cl)c1 | 15.2% (inactive)
CSc1nc(NCC(C)C)c2cnn(CCNC(=O)CC(C)C)c2n1 | -2.36% (inactive)
O=C(CCl)Nc1ncc(Cc2ccccc2)s1 | -18.1% (inactive)
CCc1cc(=O)[nH]c(-n2nc(C)cc2NC(=O)c2cc(=O)c3ccccc3o2)n1 | 34.9% (inactive)
COc1ccccc1-c1noc(CSc2nnc(-c3ccc4c(c3)OCO4)o2)n1 | 99% (active)
Cc1ccc(-c2ccsc2C(=O)NS(=O)(=O)N2CCCCC2)cc1 | 20.7% (inactive)
O=c1c2c3nc4ccccc4nc3n(C3CCCC3)c2ncn1Cc1ccco1 | -15.8% (inactive)
O=C(O)c1ccccc1-c1c2cc(Br)c(=O)cc-2oc2[c]([Hg])c(O)c(Br)cc12 | 66.5% (active)
Cc1cccc(Cn2c(SC(C)C)nc3c2c(=O)n(C)c(=O)n3C)c1 | 81.2% (active)
CCCCCCCCc1nc(=S)[nH][nH]1 | 86.1% (active)
COCc1ccc(CN2CCC(C(=O)Nc3ccc(Oc4ccccc4F)cc3)CC2)o1 | inactive
O=C(C=Cc1ccc2c(c1)OCO2)c1ccc(Br)cc1 | -39.3% (inactive)
Fc1cccc(CSc2ncnc3c2nnn3Cc2ccccc2F)c1 | 29.2% (inactive)
Cc1ccc(S(=O)(=O)NCC2CCN(c3ccccc3)C2)c(C)c1 (stereo unspecified) | 52.8% (active)
CCCC(Nc1nc(-c2cccnc2)nc2c1cnn2C)c1cccs1 (stereo unspecified) | 27.3% (inactive)

Compound | inhibition
Clc1cccc(CN2CCCC(Nc3ccccc3)C2)c1 (stereo unspecified) | 59.2% (active)
CC(=O)C1=NN(c2ccccc2)C2C(=O)N(c3ccc(Br)cc3)C(=O)C12 (stereo unspecified) | 14.1% (inactive)
Cn1cnnc1SCC(=O)Nc1ccc2c(c1)CCC2 | -17.5% (inactive)
CCOc1ccc(OCCCOc2ccc(C)cc2)cc1 | -3.92% (inactive)
Cc1cc(=O)[nH]c(-n2nc(C3CC3)cc2NC(=O)c2ccccc2C(F)(F)F)n1 | 99.9% (active)
CN(Cc1nc(-c2ccc3c(c2)OCO3)no1)CC1COc2ccccc2O1 (stereo unspecified) | inactive
Cc1cccc(OC2CN(c3nc(-c4ccccn4)nc4c3CCNC4)C2)c1 | 26.7% (inactive)
COCCNC(=O)c1cc(-c2ccc(Cl)cc2)on1 | 60% (active)
Oc1c(-c2ccccn2)sc2ccccc12 | 90.9% (active)
Cc1csc(NC(=O)C(C)Oc2cccc(Cl)c2)n1 (stereo unspecified) | 81.2% (active)
O=C(c1ccc(-c2ccccc2)cc1)C1CCCN(C(=O)c2ccsc2)C1 (stereo unspecified) | 74.6% (active)
CC(C)(C)c1ccc(COc2ccccc2C(N)=O)cc1 | 30.2% (inactive)
Fc1ccc(Cn2nnc3c(SCc4cccc(F)c4)ncnc32)cc1 | 73.3% (active)
CC(C)(C)C(=O)COC(=O)CNC(=O)c1ccccc1 | 93.8% (active)
COc1ccc(NC(=O)c2csc(C)n2)cc1Cl | -17.7% (inactive)
O=C1CCC(=O)N1c1ccc(-c2nc3sc4c(c3c(=O)o2)CCC4)cc1 | -4.37% (inactive)
CC(C)Oc1ccc(NC(=O)c2cc(Br)cn2C)cc1 | 23% (inactive)
O=C1c2ccccc2C(=O)c2oc(-c3cc([N+](=O)[O-])cc([N+](=O)[O-])c3)nc21 | 61.8% (active)
O=C1N=C2OC=C(C(=O)Nc3ccc(-n4cccc4)cc3)N2CCN1 | 89.4% (active)
CN(C)P(=NC(=S)Nc1ccc(SC(F)F)cc1)(c1ccncc1)N(C)C | inactive
CCc1csc(Cn2cc(C(C)c3ccccc3)nn2)n1 (stereo unspecified) | -13.5% (inactive)
C=CCNC(=S)NN=C1C=C(C)CC(C)(C)C1 | 103% (active)
N#Cc1c(F)cccc1Oc1ccc(C(=O)O)cc1 | 39.2% (inactive)
